Holding throughout (assay): PBM binding z-score (relative to random genomic background probes); higher = stronger binding; sequences stand for … in GC…GCGATTGACAGCGTAGAATGAAGG
Test [1] has as its system PPARg:RXRa DBDmut IVT, anti-RXR (DBD mutation: RXRa K156A/R161A, NR concentration 270 nM, RXRa partner concentration 90 nM). The method, boiled down:
(§1)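 Random background probes are the reference for binding z-scores. These scores derive from regression-normalized fluorescence on custom Agilent 4×180K protein-binding microarrays incubated 1 h with ligand-free nuclear receptor dimers. Binding was detected with antibodies against each partner (one per run).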

For test [2], the system named is PPARg:RXRa IVT, anti-PPARg (NR concentration 270 nM, RXRa partner concentration 90 nM). The method, boiled down:
as §1

Test [3] deals with PPARg DBDmut:RXRa IVT, anti-PPARg (DBD mutation: PPARg1 K132A/R137A, NR concentration 270 nM, RXRa partner concentration 90 nM). The method, boiled down:
as §1

Test [4] has as its system PPARg DBDmut IVT, anti-PPARg (DBD mutation: PPARg1 K132A/R137A, NR concentration 270 nM). The method, boiled down:
as §1

Test [5] deals with PPARg homodimer (NR concentration 180 nM). Put shortly: as §1
In test [6] the test system is PXR:RXRa (NR concentration 270 nM, RXRa partner concentration 90 nM). Put shortly: as §1
In test [7] the test system is PXR homodimer (NR concentration 270 nM). Put shortly:
as §1

Test [8] deals with RARa:RXR (NR concentration 270 nM, RXRa partner concentration 90 nM). Put shortly:
as §1

The subject of test [9] is RARa homodimer (NR concentration 270 nM). Put shortly:
as §1

Test [10] deals with RARb:RXRa (NR concentration 270 nM, RXRa partner concentration 90 nM). Put shortly:
as §1

Test [11] deals with RARb homodimer (NR concentration 270 nM). Put shortly: as §1
Test [12] concerns RARg:RXRa (NR concentration 270 nM, RXRa partner concentration 90 nM). The method, boiled down:
as §1

Test [13] relates to RARg homodimer (NR concentration 270 nM). The method, boiled down:
as §1

The subject of test [14] is RXRa DBDmut IVT, anti-RXR (DBD mutation: RXRa K156A/R161A, NR concentration 90 nM). Put shortly:
as §1

For test [15], the system named is RXRa homodimer (NR concentration 180 nM). The method, boiled down:
as §1

For test [16], the system named is THRa:RXRa (NR concentration 90 nM, RXRa partner concentration 90 nM). The method, boiled down: as §1
Test [17] has as its system THRa homodimer (NR concentration 90 nM). The method, boiled down: as §1
The subject of test [18] is VDR homodimer (NR concentration 270 nM). The method, boiled down: as §1

Consider GTACCAAGGTGAATAGGTCGTTAATGAGTAGGCG, for which the PBM binding z-score was 1.75 in test [1]; 2.66 in test [2]; 0.399 in test [3]; 0.346 in test [4]; 1.46 in test [5]; 0.664 in [6]. For the same sequence, the PBM binding z-score in [7] stood at 0.393; in test [8], 1.44; in [9] it was 0.00305; in test [10] it was 1.91; in [11], 1.88; in test [12] it was 2.4. For the same sequence, the PBM binding z-score was 1.37 in test [13]; -0.112 in test [14]; 1.7 in test [15]; 1.7 in [16]; 0.636 in test [17]; 0.459 in test [18].

Take CCTAGCAGGCCAATCTGGGTCACACAAGGCTTGA: the PBM binding z-score was 4.53 in [1]; 5.23 in test [2]; 0.519 in test [3]; -0.276 in [4]; 0.856 in [5]; 1.56 in [6]. Further, the PBM binding z-score in test [7] is -0.6; in test [8], 1.86; in [9], 0.119; in [10] it was 1.76; in [11] it was 2.53; in test [12], 1.61. Also, the PBM binding z-score in test [13] worked out at 1.82; in test [14], 0.0737; in [15], 1.63; in test [16], 3.99; in [17], 0.9; in test [18] it was 0.17.

As to TAGCGTAGGTCAGATCGGGCCAGTATACGCTATA, the PBM binding z-score in [1] is -0.503; in test [2], 0.617; in test [3] it was -0.164; in test [4], -0.912; in [5], -0.143; in test [6] it was 1.48. Moreover, the PBM binding z-score in test [7] was -0.976; in [8] it was 1.23; in [9] it was -1.14; in test [10], 3.07; in test [11], 1.87; in test [12] it was 2.85. Moreover, the PBM binding z-score was 3.72 in [13]; -0.899 in test [14]; 1.83 in test [15]; 3.93 in test [16]; -1.02 in test [17]; -0.553 in test [18].

Take TCGGGTAGGTTACCAATGGGGCATTCAGCTTTCT: the PBM binding z-score in test [1] is 1.78; in [2], 1.82; in test [3] it was 0.338; in test [4], -0.222; in [5], 0.725; in test [6], 0.647. In addition, the PBM binding z-score in [7] is -0.198; in [8], 0.735; in test [9], 0.0772; in [10], 1.41; in [11], 1.04; in test [12], 1.63. In addition, the PBM binding z-score in test [13] turned out to be 0.754; in test [14] it was 0.101; in [15], 0.683; in test [16], 0.482; in test [17] it was 0.377; in test [18], 0.0681.

On to CGAACAAGGTCAGAACAGGACAGTGAAGGATGAT, for which the PBM binding z-score stood at 2.79 in test [1]; 3.05 in test [2]; 0.722 in [3]; 0.826 in [4]; 1.5 in test [5]; 3.22 in test [6]. The PBM binding z-score is 0.399 in test [7]; 2.47 in [8]; 0.0836 in test [9]; 4.31 in test [10]; 3.28 in test [11]; 4.38 in [12]. Also, the PBM binding z-score in test [13] turned out to be 4.86; in [14], 2.29; in test [15], 3.5; in test [16] it was 4.28; in test [17] it was 1.11; in test [18] it was 1.14.

Take CCTTACGGGTCACCCCAGGTTATAGCATCGGAGT: the PBM binding z-score is 1.58 in [1]; 3.6 in test [2]; 0.299 in test [3]; -0.0802 in test [4]; 2.12 in test [5]; 5.4 in test [6]. Also, the PBM binding z-score in test [7] came to 0.158; in test [8], 4.43; in test [9], 0.572; in [10], 3.79; in test [11], 3.53; in test [12], 5.05. For the same sequence, the PBM binding z-score in test [13] is 4.77; in test [14], 0.177; in test [15] it was 5.34; in test [16], 5.16; in [17], 1.21; in [18] it was 1.41.

For CTCGAATGGTCGGTTGAGGTGAGTATACGGATAA, the PBM binding z-score in test [1] was -0.784; in test [2] it was 0.126; in [3], 0.733; in test [4], 0.405; in [5], -0.164; in [6], -0.105. The PBM binding z-score in test [7] is -0.022; in test [8], 0.211; in [9], -0.0787; in test [10], 0.283; in test [11] it was 0.181; in test [12], -0.0812. The PBM binding z-score in test [13] is 0.168; in test [14], -0.376; in [15] it was -0.171; in test [16] it was 2.85; in [17], 1.49; in test [18] it was 0.136.
